Experimental data published in PubChem BioAssay AID624305 (National Center for Advancing Translational Sciences (NCATS), 2012).
Results filed as inconclusive are left out. Activity calls are given as the source filed them. Calls come from the whole dose curve; as a rule, active = well fitted activation curve with a large enough effect; inconclusive = small, poorly fitted or top-dose-only effect; inactive = no such curve, though single readings can be large or run the other way.

Test: qHTS assay for re-activators of p53 using a Luc reporter: Hit Validation; note: nearly all actives have a fitted effect of over 75% in size; for activation: 0% is about no effect
Details: p53-responsive luciferase reporter cells, luminescence, H1299 line expressing heat-sensitive Ala138Val p53; series mostly up to 46.1 µM; activation: at the top concentration
Summary of the method: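 Hit confirmation with a 1:5 dilution series, at 37 deg C for 24 hrs, in H1299 cells co-expressing temperature-sensitive p53-A138V and p53-responsive luciferase. Nocodazole served as control; luminescence read after 10 min with detection reagent.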
Potency is the fitted concentration of half-maximal effect.

Compound | activation | Potency
COc1ccc(NC(=O)CN(C)CC(=O)Nc2ccccc2SC)cc1 | -11.5% (inactive) | –
O=C(CSc1nnc(-c2ccc3c(c2)OCCO3)o1)N1CCCC1 | – | 7.31 µM (active)
Cc1ccc(C(=O)CN2C(=O)NC3(CCCCC3C)C2=O)s1 (stereo not drawn) | -5.21% (inactive) | –
Cc1nn2cc(-c3ccc(-c4ccccc4)cc3)nc2s1 | – | 0.184 µM (active)
COc1ccc2oc(C(=O)Nc3nc(C)cs3)c(C)c2c1 | – | 1.84 µM (active)
Nc1c(C(=O)c2ccc(Cl)cc2)oc2ccccc12 | -86.5% (inactive) | –
C/C(=N\NC(=S)NC1CCCCC1)c1ccccc1 | -80.2% (inactive) | –
CN(C)CCN(CC1CCCN(Cc2ccccc2F)C1)C(=O)c1ccc(F)cc1 (stereo not drawn) | 6.77% (inactive) | –
COc1ccccc1C(=O)CC(=O)c1ccccc1 | 2.08% (inactive) | –
CCOc1ccc(NC(=O)C(c2ccccn2)N(C(=O)CCl)c2ccc(OC)cc2)cc1 (stereo not drawn) | 40.6% (inactive) | –
Cc1cc(C)nc(SCc2csc(-c3ccccc3)n2)n1 | – | 13 µM (active)
CCOc1ccc(-n2c(SCc3nc(-c4cccs4)no3)nnc2-c2ccncc2)cc1 | -12.5% (inactive) | –
O=C(COC(=O)c1cc2ccccc2oc1=O)Nc1cccc(S(=O)(=O)N2CCCCCC2)c1 | 37.5% (inactive) | –
C=CCn1c(C)cc(C(=O)CSc2nc3ccccc3o2)c1C | – | 0.731 µM (active)
CCCCC(=O)Nc1cccc(NC(=S)NC(=O)Cc2ccccc2)c1 | -23.4% (inactive) | –
Clc1ccc(OCc2cc(-c3ccccc3)no2)c(Cl)c1 | – | 1.16 µM (active)
Cc1ccc(C(=O)CC(Nc2ccc(F)cc2)c2ccccc2)cc1 (stereo not drawn) | 35.9% (inactive) | –
COc1ccc(C2/C(=C(/O)c3ccc(C)cc3)C(=O)C(=O)N2CCCN2CCOCC2)cc1 (stereo not drawn) | -17.2% (inactive) | –
Cc1ccc(CCc2nnc(SCC(=O)Nc3cccc(Cl)c3)n2-c2ccccc2)o1 | -16.1% (inactive) | –

Compound | activation | Potency
COc1ccc(N=C(N)SCc2ccccn2)cc1 | 28.6% (inactive) | –
CC1CC1C(=O)Nc1nc2ccc(S(C)(=O)=O)cc2s1 (stereo not drawn) | 37.5% (inactive) | –
O=C(NCCN1CCOCC1)c1cc(-c2cccs2)on1 | – | 23.1 µM (active)
COc1cccc(/C=N/NC(=O)CCc2n[nH]c(=O)[nH]c2=O)c1O | 5.21% (inactive) | –
Cc1ccc(-c2nnc(SCc3ccccc3F)o2)cc1 | – | 1.3 µM (active)
CC1Cc2ccccc2N1C(=O)COC(=O)C1(c2ccccc2F)CCCC1 (stereo not drawn) | 80.2% (inactive) | –
O=C(NNC(=O)C1CCCO1)c1ccccc1Cl (stereo not drawn) | -6.25% (inactive) | –
COc1ccc(-n2nc([N+](=O)[O-])c(=NCc3ccco3)n2O)cc1 | 39.6% (inactive) | –
Cc1ccc(CNc2cc(C(=O)O)ccc2Cl)s1 | -12.5% (inactive) | –
O=C(CCc1nc(-c2ccccc2)no1)N1CCCC1 | 42.2% (inactive) | –
COc1nnc(-c2ccc(C)c(S(=O)(=O)N(C)C)c2)c2ccccc12 | -20.3% (inactive) | –
CC(C)(C)c1ccc(/C=C2\SC(=O)N(CCNC(=O)c3cccc(S(=O)(=O)N4CCOCC4)c3)C2=O)cc1 | – | 1.84 µM (active)
N=C1C(c2nc3ccccc3s2)=C(O)CN1Cc1ccccc1 | – | 14.6 µM (active)
O=C(CN1C(=O)NC2(CCCc3ccccc32)C1=O)c1ccc(F)cc1 (stereo not drawn) | -10.9% (inactive) | –
Cc1csc(NC(=O)/C=C/c2ccco2)n1 | – | 10.3 µM (active)
O=C(CNS(=O)(=O)c1cccc(Cl)c1)Nc1ccc(-c2nc3ccccc3s2)cc1 | – | 16.4 µM (active)
O=C(Nc1ccc(Br)cn1)c1cccc(-c2cc3ccccc3oc2=O)c1 | – | 16.4 µM (active)
Cc1ccc(C)c(Oc2cc(NC(=O)CCCn3nc(C)c([N+](=O)[O-])c3C)cc([N+](=O)[O-])c2)c1 | -32.8% (inactive) | –
C#CCn1c(=NC(=O)c2cccs2)sc2cccc(OCC)c21 | -7.81% (inactive) | –
